Results reported in PubChem BioAssay AID2705 (National Center for Advancing Translational Sciences (NCATS), 2010).
This is one part of the list. Inconclusive results are not listed. Activity calls are given as the source filed them. Calls come from the whole dose curve; as a rule, active = well fitted inhibition curve with a large enough effect; inconclusive = small, poorly fitted or top-dose-only effect; inactive = flat fitted curve, though single readings scatter.

target: Dual specificity tyrosine-phosphorylation-regulated kinase 1A (Homo sapiens) (UniProt Q13627); test: Assay for Inhibitors of Dual-Specificity Tyrosine-(Y)-Phosphorylation Regulated Kinase 1A (Kinase-Glo assay); settings: recombinant DYRK1A, Kinase-Glo ATP depletion luminescence
Source text: NIH Molecular Libraries Probe Production Centers Network [MLPCN] NIH Chemical Genomics Center [NCGC] MLSCN Grant: 1R03MH084827-01 PI Name: Tom Misteli NCGC Assay Overview: The CMGC group of protein kinases which includes CDK-like kinases (Clk) and Dyks are essential kinases found in all eukaryotes. Clks have been implicated to play a role in the regulation of alternative splicing; while Dyrks, in particular over expression of Dyrk1A, has been linked to diseases as Down syndrome (DS; OMIM 190685) and Alzheimer disease (AD; OMIM 104300). Among the members of the CMGC group, the Clks and the Dyrks are very closely related therefore to determine validity and selectivity of an active compound observed in the CLK4 qHTS screen (AID:1770), a bioluminescent counter-screen against Dyrk1A was developed. In addition, potent and selective compounds against Dyrk1A were identified to further assess the role of this enzyme in DS and AD. Dyrk1A (Invitrogen, cat # PV3785) was assayed using ATP and DYRKtide (AnaSpec, cat# 62698) as substrates. Promega Kinase-Glo (cat# V6712) technology was used to detect the residual ATP following kinetic reaction. The Kinase-Glo Plus contains Ultra-Glo [5] luciferase and D-luciferin which generates a bioluminescence signal from the remaining ATP. No enzyme and harmine (Sigma, cat # 286044-1G), a compound shown to inhibit Dyrks were used as a positive control; while DMSO treatment was used as a negative control.
NCGC Assay Protocol Summary: Two uL/well of substrate solution (8uM Dyrktide, 2uM ATP, 25mM Tris-HCl pH 7.5, 10mM MgCl2 , 0.5mM EGTA, 5mM cystein, 0.01% Triton X-100 final concentration) was dispensed into 1536-well assay plates (Greiner, solid white, medium-binding plates) with Aurora Discovery BioRAPTR Flying Reagent Dispenser (FRD, Beckton-Dickenson). Compound solution (23 nL) was transferred to the assay plate using Kalypsys pin tool equipped with a 1536-pin tool. One uL/well enzyme solution (5nM Dyrk1A, 25mM Tris-HCl pH7.5, 10mM MgCl2, 0.5mM EGTA, 5mM cystein, 0.01% Triton X-100 final concentration) was then added using FRD yielding a total kinase reaction volume of 3uL/well. After 2 hours of room temperature incubation, 3uL Kinase-Glo detection reagent was added for a final assay volume of 6uL/well. The plates were spun for 30 seconds (1000 rpm) and incubated at ambient temperature for 2 minutes followed by a luminescence read using Perkin Elmer ViewLux plate reader at 3 seconds exposure time and 2x binning.

Potency, active:
Cc1nc(CNc2ncnc3ccc(-c4ccc5c(c4)OCO5)cc23)cs1 292 nM
c1coc(CCNc2ncnc3ccc(-c4ccc5c(c4)OCO5)cc23)c1 164 nM
Cc1nc(C)c(-c2ccc3ncnc(NCc4ncc[nH]4)c3c2)s1 5190 nM
CN(Cc1cncn1C)c1ncnc2ccc(-c3ccc4c(c3)OCO4)cc12 2600 nM
